The record followed here is PMC4336329 (PLoS ONE, 2015).

Screen size: about 310,000 compounds; about 14,000 (4.5%) showed an effect of 50% or more. Effects have a minus sign here. The full list was thinned out, with strong results kept by preference.
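Also: peak tail current of the secondary pulse compared with the same well before compound.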

Sequence of human ether-à-go-go-related gene (hERG) potassium channel (Q12809 whole entry, looked up): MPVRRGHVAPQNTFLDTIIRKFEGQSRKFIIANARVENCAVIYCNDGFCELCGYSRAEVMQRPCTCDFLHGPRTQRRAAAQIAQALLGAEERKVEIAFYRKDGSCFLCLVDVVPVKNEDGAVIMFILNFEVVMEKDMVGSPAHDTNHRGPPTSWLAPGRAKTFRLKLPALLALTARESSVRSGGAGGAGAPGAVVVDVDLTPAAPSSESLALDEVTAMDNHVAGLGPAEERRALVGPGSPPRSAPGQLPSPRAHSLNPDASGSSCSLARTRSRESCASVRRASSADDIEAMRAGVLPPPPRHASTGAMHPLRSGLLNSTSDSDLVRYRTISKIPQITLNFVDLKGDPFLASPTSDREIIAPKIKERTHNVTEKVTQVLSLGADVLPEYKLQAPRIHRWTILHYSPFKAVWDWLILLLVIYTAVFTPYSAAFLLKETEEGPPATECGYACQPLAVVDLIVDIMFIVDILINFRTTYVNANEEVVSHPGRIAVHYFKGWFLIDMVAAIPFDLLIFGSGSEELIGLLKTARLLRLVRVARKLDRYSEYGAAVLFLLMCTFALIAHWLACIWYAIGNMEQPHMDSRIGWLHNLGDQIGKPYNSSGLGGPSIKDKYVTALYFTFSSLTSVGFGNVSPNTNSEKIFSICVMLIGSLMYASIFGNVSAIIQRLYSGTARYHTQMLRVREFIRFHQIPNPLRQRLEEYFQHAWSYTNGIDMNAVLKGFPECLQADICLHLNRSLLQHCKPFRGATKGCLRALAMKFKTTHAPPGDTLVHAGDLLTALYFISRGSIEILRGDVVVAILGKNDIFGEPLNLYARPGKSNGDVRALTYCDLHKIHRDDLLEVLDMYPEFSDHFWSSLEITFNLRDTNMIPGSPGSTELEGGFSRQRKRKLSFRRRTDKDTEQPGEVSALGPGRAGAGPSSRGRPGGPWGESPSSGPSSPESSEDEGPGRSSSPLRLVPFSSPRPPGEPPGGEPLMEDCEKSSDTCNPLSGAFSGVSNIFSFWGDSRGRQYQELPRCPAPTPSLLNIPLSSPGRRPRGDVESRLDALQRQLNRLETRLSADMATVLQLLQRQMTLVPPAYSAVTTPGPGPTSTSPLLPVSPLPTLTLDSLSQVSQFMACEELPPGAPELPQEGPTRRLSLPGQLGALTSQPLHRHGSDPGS

The assay concerns the target human ether-à-go-go-related gene (hERG) potassium channel (human, UniProt Q12809). Nature of the assay: primary screen, population patch clamp on CHO cells stably expressing hERG; higher = less effect of the substance.
Take `Cc1ccc(NCc2ccco2)cc1C.O=C(O)C(=O)O`: the “hERG current change (%, negative = inhibition) at 10uM” value was 1.93%.
To `Cc1ccc(NC(=O)N2CCCC2C(=O)Nc2ccc(-n3cnnn3)c(C)c2)cc1` (centres unmarked) belongs -18.7%; to `COc1ccc(S(=O)(=O)N2CCCCCC2)cc1NC(=O)CN1C(=O)NC(C)(c2ccc(C)cc2)C1=O` (centres unmarked), -12.8%.
To `COc1cccc(NC(=O)c2cnsn2)c1` belongs 3.19%.
The value for `COc1ccc(OCC(=O)Nc2cc(NC(=O)c3ccco3)ccc2OC)cc1` was 5.23%; that for `CN(C)S(=O)(=O)c1ccc(Cl)c(NC(=O)COC(=O)C2CCCO2)c1` (centres unmarked) was 5.01%.
In the case of `C[n+]1c(-c2ccccc2)sc2ccccc21.[O-][Cl+3]([O-])([O-])[O-]`, the “hERG current change (%, negative = inhibition) at 10uM” value is given as 23.1%.
The value for `CN(C)CCn1cnc2c(c1=N)C(c1ccccc1)c1ccc3ccccc3c1O2` (centres unmarked) was -79.2%; that for `CCOC(=O)CCCn1nc(C)n2c(cc3sccc32)c1=O` was -21.6%; that for `CC(=O)c1ccc(-n2c(C)ccc2-c2ccccc2)cc1` was 1%.
For `COc1cc(C(CCN2CCCC2)c2c(OC)cc(OC)c3ccc(=O)oc23)cc(OC)c1OC` (centres unmarked), the “hERG current change (%, negative = inhibition) at 10uM” value is -69.2%.
To `N#Cc1c(NC(=O)CSc2nc(-c3ccco3)cc(C(F)(F)F)n2)sc2c1CCCC2` belongs 12.3%; to `O=C(Cn1nc(-c2ccccc2)ccc1=O)N1CCOCC1`, -6.25%; to `Cc1ccc2nc(-c3ccc4c(c3)OCCO4)cn2c1`, -16%.
For the compound `Cn1c(=O)n(C)c2cc([N+](=O)[O-])c(N3CCN(C(=O)c4cccc(Cl)c4)CC3)cc21`, the “hERG current change (%, negative = inhibition) at 10uM” value is reported as -64.2%.
To `O=C(CS(=O)c1cccc(C(F)(F)F)c1)Nc1ccc(Cl)cc1Cl` (centres unmarked) belongs 8.83%.
To `CNC(=S)N(Cc1cccs1)Cc1cc2ccc(OC)cc2[nH]c1=O` belongs 6.44%; to `NNC(=O)Cn1nc(Cc2ccccc2)n(N)c1=O`, 8.22%.
As to `O=CN1CCN(C(C(=O)NC2CCCC2)c2ccc(Cl)cc2)CC1` (centres unmarked), the “hERG current change (%, negative = inhibition) at 10uM” value worked out at -14.8%.
To `Cc1cc(C)cc(C(=O)NCCCc2ccccc2)c1` belongs -4.26%; to `COc1ccccc1C(=O)NCCC(=O)N1CCN(c2cccc(C(F)(F)F)c2)CC1`, -21.7%.
To `CCOC(=O)Cc1nnc(NC(=O)COc2ccc(C)cc2)s1` belongs 5.07%; to `CCC(=O)N(CC)c1nc(-c2ccc(OC)cc2)cs1`, -5.81%; to `O=C(CN1CCN(c2ccccc2)CC1)Nc1nccs1`, 5.11%.
The value for `COc1ccc2[nH]c(=O)c(CN(C(C)=O)c3cccc(C)c3)cc2c1` was -8.64%; that for `COc1ccc(N2CCN(CCNC(=O)CCN3C(=O)COc4ccccc43)CC2)cc1` was -47%.
Turning to `CC(=O)NC1C(OCc2cccc(Br)c2)OC(COC(C)=O)C(OC(C)=O)C1OC(C)=O` (centres unmarked), the “hERG current change (%, negative = inhibition) at 10uM” value came to -12.4%.
Regarding `Cc1cc(C)cc(-c2nnc(SCc3ccc(C(=O)O)cc3)o2)c1`, the “hERG current change (%, negative = inhibition) at 10uM” value is reported as -74%.
To `O=C(c1ccc2c(c1)OCCO2)C1CCN(C(=O)c2ccc(F)cc2)CC1` belongs -13%.
In the case of `Cc1nc2ccccn2c1C(=O)N/N=C/c1ccccc1[N+](=O)[O-]`, the “hERG current change (%, negative = inhibition) at 10uM” value is listed as 2.26%.
To `CC(C)C(=O)Nc1c2c(nc3c1CCC3)CCCC2` belongs 5.23%; to `Cc1ccc(NC(=O)C[n+]2cc(-c3ccccc3)n3c2CCC3)cc1.[Cl-]`, -15.2%; to `O=C(COc1ccc(Cl)cc1Cl)Nc1ccc(CN2CCCCC2)cc1`, -67.9%.
The value for `Cc1cc(C)nc(-n2nc(C)cc2NC(=O)c2ccc(F)cc2F)n1` was -0.0513%.
To `COc1cc2c(cc1O)[C@@H]1Cc3cc(O)c(OC)cc3[C@H](C2)N1C` belongs 11.3%; to `CN1CCN(c2ccccc2NC(=O)c2ccc([N+](=O)[O-])o2)CC1`, -69.6%.
`C[C@]12C=CC(=O)C=C1CC[C@@H]1[C@@H]2[C@@H](O)C[C@@]2(C)[C@H]1CC[C@]2(O)C(=O)COC(=O)CCC(=O)NCCc1ccc(O)cc1`: the “hERG current change (%, negative = inhibition) at 10uM” value was 12.8%.
To `O=c1[nH]c(CN2CCN(S(=O)(=O)c3ccc(Cl)cc3)CC2)nc2cc(Cl)ccc12` belongs -11.8%; to `O=C(Nc1ccc(-c2csc(-c3ccccc3)n2)cc1)c1ccccc1`, 16.9%; to `Cc1ccc(CS(=O)(=O)c2ncc(Cl)c(C(=O)Nc3nnc(C(C)C)s3)n2)cc1`, 9.25%.
To `CC(C)c1ccc(N(CC(=O)NCC2CCCO2)C(=O)Cn2nnc(-c3cccs3)n2)cc1` (centres unmarked) belongs -42.5%.
To `COc1ccc(-n2c(Cc3cccn3C)nnc2SCC(=O)Nc2ccc(F)cc2F)cc1` belongs -57.4%; to `CCN1CCN(C(=O)c2cc3c(s2)-c2ccccc2S(=O)(=O)C3)CC1`, -11.2%; to `Cc1cc(OCC(O)CN2CCc3ccccc3C2)ccc1Cl.Cl` (centres unmarked), -53.4%.
On to `Cn1cc(CNCc2ccc(-n3cccn3)cc2)c(-c2ccccc2F)n1`, for which the “hERG current change (%, negative = inhibition) at 10uM” value is listed as -62.2%.
The value for `CC(C)(C)c1nnc(NC(=O)CCS(=O)(=O)c2ccccc2)s1` was 5.03%; that for `Cc1cc(O)c(C(C)C)cc1NC(=O)c1cccc(Cl)c1` was -13.4%.
To `COC(=O)c1ccncc1C(=O)Nc1ccc(Oc2ncc(C(F)(F)F)cc2Cl)cc1` belongs -5.09%; to `O=C(NCC1CCCO1)C1CCN(c2ccc(S(=O)(=O)N3CCCC3)cc2)CC1` (centres unmarked), -4.69%; to `COc1ccc(C(OCC(O)CNCCc2ccccc2)c2ccc(OC)cc2)cc1.O=C(O)C(=O)O` (centres unmarked), -63.7%.
The value for `CC(C)(C)C(=O)N1CCN(c2nc3ccc(Cl)cc3s2)CC1` was -12.2%; that for `CCN(CC(=O)NCc1ccc(F)cc1)C(=O)CN1CCN(c2cc(Cl)ccc2C)CC1` was -73.1%.
As for `CCCCNC(=O)c1sc2ncnc(N3CCc4ccccc4C3)c2c1C`, the “hERG current change (%, negative = inhibition) at 10uM” value was -50.5%.
As for `CCOc1ccc(-c2nc(C#N)c(N3CCN(CC)CC3)o2)cc1`, the “hERG current change (%, negative = inhibition) at 10uM” value is -47.3%.
The value for `COC(=O)c1cc(S(=O)(=O)N2CCN(c3ccc(F)cc3)CC2)c[nH]1` was 16.9%.
To `c1ccc(CNc2nc3ccccc3n3cnnc23)nc1` belongs 0.696%; to `O=C(O)COc1ccccc1/C=N/NC(=O)CSc1nc2ccccc2s1`, 9.71%.
To `O=C(c1ccc(CS(=O)Cc2ccc(Cl)cc2)o1)N1CCN(c2ccccn2)CC1` (centres unmarked) belongs -61.2%.
With `COCCCn1c(SCC(=O)Nc2ccccc2)nnc1-c1ccncc1`, the “hERG current change (%, negative = inhibition) at 10uM” value is -6.82%.
To `COC(=O)c1ccc(COc2cccc3c2OC(C)(C)C3)cc1` belongs 28.7%.
The value for `CC(=O)O[C@H]1C(=O)[C@@]2(C)C([C@H](OC(=O)c3ccccc3)[C@]3(O)C[C@H](OC(=O)[C@H](O)[C@@H](NC(=O)Cc4ccccc4)c4ccccc4)C(C)=C1C3(C)C)[C@]1(OC(C)=O)CO[C@@H]1C[C@@H]2O` (some centres unmarked) was 16.6%; that for `CCc1ccc(NC(=O)CSc2nnc(-c3cccs3)n2CC)cc1` was -69.7%; that for `O=C(NCc1cccnc1)c1ccc(Br)s1` was -16.9%.
The value for `Cc1ccc2nc(SCC(=O)N3CCN(c4ccccc4)CC3)[nH]c2c1` was 1.42%; that for `Cc1ccc(C)n1CCN1CCN(C(=O)CSc2nc3ccccc3nc2N2CCOCC2)CC1` was -54.5%; that for `Cc1ccccc1NC(=O)CSc1nnc(-c2ccccc2)n1-c1ccccc1` was -51.4%.
Take `CC(C)c1cc(-c2cc(C(=O)Nc3ccccc3)on2)nc(NCC2CC2)n1`: the “hERG current change (%, negative = inhibition) at 10uM” value is reported as 10.3%.
To `CCCCCCC1/C(=N\NC(=O)c2ccccc2)CCC1C(=O)OC` (centres unmarked) belongs -43.8%; to `O=C1NC(=Nc2ccccc2)S/C1=C/c1cccnc1`, 15.9%.
The value for `COc1ccc(F)cc1S(=O)(=O)NCC(c1ccc2c(c1)OCO2)N1CCN(C)CC1` (centres unmarked) was -45.6%.
The value for `O=C(C1=C[C@@H](C2CC2)C[C@@H](OCc2ccc(CO)cc2)O1)N1CCN(Cc2ccccc2)CC1` was -58.7%; that for `CC(=O)N1CCCN(C(=O)c2cc(COc3c(F)cccc3F)on2)CC1` was 6.58%; that for `O=C(CN1C(=O)NC2(CCCc3ccccc32)C1=O)N1CCN(C(=O)c2ccco2)CC1` (centres unmarked) was -34.3%.
As to `Cc1[nH][nH]c(=O)c1N=Nc1ccc(Cl)cc1`, the “hERG current change (%, negative = inhibition) at 10uM” value is 2.19%.
To `COc1cccc(CN(CC(=O)NCc2ccccc2)S(=O)(=O)CCl)c1` belongs -16.8%; to `CC(NC(=O)c1ccc2c(c1)OCO2)C(c1cccs1)N1CCN(c2ccccc2)CC1` (centres unmarked), 3.68%.
The value for `CCOC(=O)c1oc2ccc(CNC(C)(C)C)c(Cl)c2c1C.O=C(O)C(=O)O` was -5.61%.
The value for `C/C(=N\NC(=O)COc1ccccc1F)c1cc2ccccc2o1` was 3.99%; that for `C/C(=C\c1ccc(C)o1)C(=O)c1c(C)cc(C)[nH]c1=O` was 11.5%; that for `N#Cc1ccsc1NC(=O)c1ccccn1` was -4.67%.
Turning to `CCC(=O)Nc1nc2ccccc2n1CCN1CCOCC1`, the “hERG current change (%, negative = inhibition) at 10uM” value is recorded as 16.2%.
The value for `O=C(Nc1ccc(Oc2cccnc2)cc1)C1CCN(Cc2cc(Cl)ccc2O)CC1` was -45.9%.
The value for `Cn1c(=O)c2c(nc3n2CCCN3CCc2ccccc2)n(C)c1=O` was -1.45%; that for `COc1cc(NS(=O)(=O)c2ccc(NC(=O)/C(=C\c3ccccc3OC)NC(=O)c3ccccc3)cc2)nc(OC)n1` was 26.5%.
To `Cn1c(=O)c2c(nc(SCC(=O)NCC3CCCO3)n2Cc2ccc(F)cc2)n(C)c1=O` (centres unmarked) belongs -41.6%.
In the case of `CNC(=S)N(Cc1ccc(OC)cc1)Cc1cc2ccc(C)cc2[nH]c1=O`, the “hERG current change (%, negative = inhibition) at 10uM” value is on record as 14%.
